The values below come from PubChem BioAssay AID1030 (National Center for Advancing Translational Sciences (NCATS), 2008).

Out of some 220,000 compounds screened, about 16,000 (7.3%) were called active. Not shown: some 25% with an inconclusive outcome. Calls come from the whole dose curve; as a rule, active = well fitted inhibition curve with a large enough effect (not every such curve was filed as active); inconclusive = small, poorly fitted or top-dose-only effect, or another doubt; inactive = no such curve, though single readings can be large or run the other way. The list comes from a sample in which actives are over-represented; it also holds similar structures and randomly drawn compounds. Entries that show only a call come without a potency.
Potency is the fitted concentration of half-maximal effect.

The target in this assay is Aldehyde dehydrogenase 1A1 (Homo sapiens) (UniProt P00352). Description: qHTS Assay for Inhibitors of Aldehyde Dehydrogenase 1 (ALDH1A1). The note with it: Purified ALDH1A1, NADH fluorescence, propionaldehyde substrate; series mostly up to 75.3 µM. In general terms: qHTS replaces the single test concentration by a dilution series.
Chain of Aldehyde dehydrogenase 1A1 (Homo sapiens) (P00352 whole entry, looked up): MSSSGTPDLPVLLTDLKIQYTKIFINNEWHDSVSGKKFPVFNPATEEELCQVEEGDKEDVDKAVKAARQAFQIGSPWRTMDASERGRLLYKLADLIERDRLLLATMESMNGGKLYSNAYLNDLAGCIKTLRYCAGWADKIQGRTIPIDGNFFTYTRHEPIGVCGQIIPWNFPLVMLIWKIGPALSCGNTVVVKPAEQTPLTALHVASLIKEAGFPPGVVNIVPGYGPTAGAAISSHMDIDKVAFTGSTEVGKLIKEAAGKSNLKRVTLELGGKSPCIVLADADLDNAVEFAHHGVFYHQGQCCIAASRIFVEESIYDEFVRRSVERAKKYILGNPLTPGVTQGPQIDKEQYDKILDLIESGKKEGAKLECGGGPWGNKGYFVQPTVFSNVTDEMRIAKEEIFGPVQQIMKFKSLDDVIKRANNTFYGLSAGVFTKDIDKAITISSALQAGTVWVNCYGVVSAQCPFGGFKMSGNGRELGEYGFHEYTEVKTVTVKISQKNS
As for `O=C(Nc1ccc(N2CCOCC2)cc1)c1ccc(-c2ccccc2[N+](=O)[O-])o1`, the Potency entry is “inactive”.
The figure for `CCOC(=O)NC(=O)/C(C#N)=C\c1ccccc1` is 7.08 µM (active); for `COC(=O)/C(=C1\Oc2ccc(C(C)(C)C)cc2S1)C(F)(F)F` it is “inactive”.
As for `CCOC(=O)C1=C(CN2CCc3ccccc32)NC(=O)NC1c1ccc(Cl)cc1` (stereo not drawn), the Potency was 25.1 µM (active).
The entry for `COCCCNC(=S)NC(=O)c1ccccc1` is “inactive”; for `O=C1NCC(=O)N(Cc2ccccc2)/C1=C/c1ccccc1` it is “inactive”.
As to `O=[N+]([O-])c1ccc(NCCCO)c(C(F)(F)F)c1`, the Potency was 15.8 µM (active).
The entry for `O=C(O)Cc1ccc(NC(=O)c2cccs2)cc1` is “inactive”; for `Cc1cc(CO)nn1-c1ccc([N+](=O)[O-])cc1` it is “inactive”; for `COc1cccc2c1OCC1COc3c(c(=O)n(C)c(=O)n3C)C21` (stereo not drawn) it is “inactive”.
The figure for `COc1ccc(CCNC(=O)CC2SC(=Nc3cc(C)cc(C)c3)NC2=O)cc1OC` (stereo not drawn) is 12.6 µM (active).
As for `CCOC(=O)Cn1c(=O)oc2cc(S(=O)(=O)NCC3CCCO3)ccc21` (stereo not drawn), the entry is “inactive”; as for `Cc1cccc(C(=O)Nc2ccc(CC(=O)O)cc2)c1`, “inactive”; as for `Cc1cccc(OCCC(=O)Nc2cc(S(=O)(=O)N3CCCCC3)ccc2N2CCOCC2)c1`, “inactive”.
In the case of `Cc1ccc(S(=O)(=O)NC2(C(F)(F)F)NC(=O)N(CCc3ccccc3)C2=O)cc1` (stereo not drawn), the Potency entry was “inactive”.
The entry for `OC(COc1ccccc1)Cn1cc(Br)cn1` (stereo not drawn) is “inactive”; for `O=C(O)CCSc1nnc(-c2ccccc2)n1-c1ccccc1` it is “inactive”.
Turning to `CCOC(=O)N/N=C/c1cccnc1`, the Potency entry was “inactive”.
As for `COc1ccc(OC)c(C(=O)c2coc3ccc(O)c(CN4CCOCC4)c23)c1`, the entry is “inactive”; as for `CCc1ccc(NC(=O)Cn2nc(C)c([N+](=O)[O-])c2C)cc1`, “inactive”.
With `CCn1c(COc2ccc(OC)cc2)nnc1SCC(=O)Nc1cc(OC)ccc1OC`, the Potency result was “inactive”.
As for `O=C(c1ccc(Cl)cc1)N1N=C(c2ccccn2)CC1(O)C(F)(F)F` (stereo not drawn), the entry is “inactive”; as for `CCCOc1ccc(C2c3c(oc4cc(C)c(C)cc4c3=O)C(=O)N2CCCN2CCOCC2)cc1` (stereo not drawn), 3.98 µM (active); as for `COCCN(C(=S)Nc1ccccc1OC)C1CCN(C(C)C)CC1`, “inactive”.
As for `CN(CCOc1ccccc1)Cc1nc2cc(Cl)ccc2c(=O)[nH]1`, the entry is “inactive”; as for `CCOc1ccc(N(CC(=O)NCCc2ccc(OC)cc2)S(C)(=O)=O)cc1`, “inactive”; as for `CCc1nnc(NS(=O)(=O)c2ccc(NC(=S)NC(=O)/C=C/c3cccs3)cc2)s1`, 12.6 µM (active).
As for `COC(=O)C1=C(C)N(c2ccc(Br)cc2)C(=O)/C1=C\c1ccco1`, the entry is “inactive”; as for `Cc1ccc(OCC(=O)N2CCN(C(=O)c3cccnc3)CC2)cc1`, “inactive”; as for `CCCCN=C1C([N+](=O)[O-])=CC=C2C1=NC1(CCCCC1)N2O`, 1.41 µM (active).
In the case of `O=C(O)c1ccc(NC(=O)c2cn(-c3ccccc3)nc2-c2ccc(Cl)cc2)cc1`, the Potency entry is “inactive”.
`O=C1c2ccccc2S(=O)(=O)N1CC(O)Cn1c2ccccc2c2ccccc21` (stereo not drawn): the Potency was 14.1 µM (active).
In the case of `CCn1c(SCc2cc(=O)n3ccsc3n2)nc2ccccc21`, the Potency entry was “inactive”.
`COc1ccc(C)cc1NC(=O)CCC(=O)Nc1nnc(C(F)(F)F)s1`: the Potency entry is “inactive”.
The entry for `Cc1[nH]nc(SCC(=O)NCC(C)C)c1[N+](=O)[O-]` is “inactive”.
As for `CN(CCC1CCOCC1)Cc1cn[nH]c1-c1ccc(-c2ccccc2)cc1`, the figure is 10 µM (active).
The entry for `CCO[C@H]1OC(C(=O)N2CCN(Cc3ccccc3)CC2)=C[C@@H](c2cn(C(C)=O)c3ccccc23)[C@@H]1CCCO` is “inactive”.
With `CCNC(=S)NNC(=O)C1CCN(Cc2ccccc2)CC1`, the Potency entry was “inactive”.
As for `CC(=O)Cn1ncc(N2CCOCC2)c(Br)c1=O`, the Potency result was “inactive”.
As to `CCNC(=O)c1ccc(OCC(=O)Nc2ccc(F)cc2)c(OC)c1`, the Potency result was “inactive”.
As for `Cc1cccnc1NC(=O)CSc1nnc(COc2ccc(C(C)C)cc2)n1C`, the entry is “inactive”; as for `CCOc1ccc(NC(=O)CSc2ncnc3c2sc2ccccc23)cc1`, “inactive”.
As for `Cc1cc(/C=C2\SC(=Nc3ccc(N4CCOCC4)cc3)N(C)C2=O)c(C)n1-c1cccnc1`, the Potency result is “inactive”.
For `NCCCC[C@@H]1NC(=O)[C@H](CCC(=O)O)NC(=O)c2cc([N+](=O)[O-])cc(I)c2NCC[C@@H](C(N)=O)NC1=O`, the Potency result is “inactive”.
As for `COc1ccc(C)cc1NC(=O)Nc1ccccc1SC`, the entry is “inactive”.
On to `OC1CCCN(c2ncnc3c2nnn3Cc2c(F)cccc2Cl)C1` (stereo not drawn), for which the Potency is 7.94 µM (active).
`O=C(CN1C(=O)/C(=C\c2ccc(C(F)(F)F)cc2)Sc2ccccc21)NCc1ccco1`: the Potency entry is “inactive”.
As for `Cc1ccc(NC(=O)C(=O)NCc2ccc(/C=N/NC(=O)c3c(C)nc4cc(C)ccn34)o2)cc1`, the Potency result is “inactive”.
With `COc1cccc(NC(=O)CN(C)S(=O)(=O)c2ccc(C)cc2)c1`, the Potency entry was “inactive”.
Consider `CCCCNC(=O)c1ccc(-n2c(=S)[nH]c3ccccc3c2=O)cc1`, for which the Potency result was “inactive”.
Take `CCOC(=O)C(C)Sc1nnc(CSc2nc3nc(C)cc(C)n3n2)o1` (stereo not drawn): the Potency entry was “inactive”.
The entry for `Cc1ccc2c(c1)C1CN(C)CCC1N2C(=S)Nc1ccc(OC(F)F)cc1` (stereo not drawn) is “inactive”.
In the case of `Cc1onc(-c2c(Cl)cccc2Cl)c1C(=O)NNC(=O)c1c(-c2c(Cl)cccc2Cl)noc1C`, the Potency result is “inactive”.
The entry for `COC(=O)C1=C(C)N(C(C)c2ccccc2)C(=O)/C1=C\c1ccco1` (stereo not drawn) is “inactive”; for `CN(CC(=O)Nc1ccc(S(=O)(=O)N2CCCC2)cc1)Cc1ccc(Cl)c(Cl)c1` it is 20 µM (active); for `NC(=O)Cc1ccc2sc(-c3ccccc3)nc2c1` it is “inactive”.
Regarding `O=C(N/N=C/c1coc2ccccc2c1=O)c1cc2ccccc2o1`, the Potency is 10 µM (active).
On to `Cc1cc(C(=O)COC(=O)CNC(=O)c2ccc(F)cc2)c(C)n1Cc1ccco1`, for which the Potency entry was “inactive”.
`O=C(CCC(=O)N1CCN(S(=O)(=O)c2ccccc2)CC1)NC1CCCc2ccccc21` (stereo not drawn): the Potency result was “inactive”.
The entry for `CC(C)(C)NC(=O)NC(=O)COC(=O)Cc1c(F)cccc1Cl` is “inactive”.
As for `CCCC(=O)Nc1ccc2c(c1)nc1n2CCSC1`, the figure is 25.1 µM (active); as for `COc1ccccc1NC(=O)c1ccc(C)s1`, “inactive”.
The entry for `C=C(C)CSc1nc(N)c2c3c(sc2n1)CCC3` is “inactive”; for `COc1ccc(C(=O)NC(=S)Nc2ccccc2N2CCN(S(C)(=O)=O)CC2)cc1OC` it is 0.501 µM (active).
Turning to `COc1ccc(N2CCN(C(C)=C3C(=O)c4ccccc4C3=O)CC2)cc1`, the Potency entry is “inactive”.
The entry for `CC(C)CN1CCNC(=O)C1CC(=O)N(C)CC1CCOCC1` (stereo not drawn) is “inactive”; for `O=C(Nn1c(-c2ccccc2)nc2ccccc2c1=O)c1ccc([N+](=O)[O-])cc1` it is “inactive”; for `C=CCC(CC=C)(C(N)=O)c1ccccc1` it is “inactive”.
